The full list was thinned out, with hits kept by preference.
MARV entry inh: inhibitors of Marburg virus binding or cell entry | 1.8% of 300,000 active | Potency, µM (doses to about 37.8 µM), for inactives: at the highest dose activity change, negative = inhibition, hits mostly inhibitors | AID 540276 | Marburg virus pseudotyped entry inhibition, cell reporter; calls by dose curve; tested in HEK293 cells; also: potency is read from the fitted curve at half-maximal effect; % is scaled to controls: 0 for no effect and ±100 for the full control effect
CHX counter: counter-screen hit for Shiga toxin inhibitors, cycloheximide | cell reporter, cycloheximide protein synthesis inhibition counterscreen | max response, % | 12% of 300,000 active; in the data active = max response mostly above about 13%, no sharp cut-off; inactive = mostly below about 14%; also: read at 38.3 µM for the half of the compounds with a filed dose; 0% is about no effect
Shiga inhibitor: Shiga toxin inhibition; inhibition, % at 38.7 µM; 9.2% of 290,000 active; Vero cells, Shiga toxin protein synthesis inhibition reporter; in the data active = inhibition mostly above about 28%, no sharp cut-off; inactive = mostly below about 43%; also: 0% is about no effect
AMA1-RON2 inh: AMA1-RON2 (P. falciparum) interaction inhibition. AlphaScreen AMA1-biotinylated RON2 peptide binding. Potency, µM (series often up to 58.2 µM), without a hit: top-dose activity change, negative = inhibition, usual class: inhibitors. 0.2% of 360,000 active. AID 720542; active = well fitted inhibition curve with a large enough effect; inconclusive = small, poorly fitted or top-dose-only effect; inactive = no such curve, though single readings can be large or run the other way;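 also: potency is read from the fitted curve at half-maximal effect; 0% = vehicle wells and -100% = peptide control; nearly all actives have a fitted effect of over 45% in size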
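AMA1 (3D7) with his tag at 25 nM final met compounds first, then biotinylated RON2 peptide at 25 nM; detection used donor plus acceptor beads, 10 µg/mL apiece, read by AlphaScreen after 30 min at room temperature.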
LASV entry inh: inhibitors of Lassa virus binding or cell entry; Lassa virus pseudotype entry inhibition, cell reporter; Potency, µM (doses to about 37.9 µM), for the others: top-dose activity change, negative = inhibition, most hits filed as inhibitors; 1.2% of 300,000 active; AID 540256; calls by dose curve; tested in HEK293 cells; also: potency is read from the fitted curve at half-maximal effect; % is scaled to controls: 0 for no effect and ±100 for the full control effect; nearly all actives have a fitted effect of over 50% in size
The depositor's hits bear a star; u = inconclusive; x = not tested or not shown; + = active, no number; ! = not confirmed by another sample; [ ] = remark or other dose.

SMILES	MARV entry inh	CHX counter	Shiga inhibitor	AMA1-RON2 inh	LASV entry inh
CCc1ccccc1NC(=O)Cn1c(=O)n(Cc2ccco2)c(=O)c2ccccc21	-12.6%[46.1 µM]	x	x	x	24.7%[46.1 µM]
C=CCOc1ccc(/C=C2\SC(=Nc3cccnc3)NC2=O)cc1	u	10.3*	22.1	3.6%	3.55µM*
COc1cc(NC(=O)c2cc(C3CC3)nc3c2c(C)nn3-c2ccc(C)cc2)cc(OC)c1	x	x	x	x	6.2%[46.1 µM]
O=C(CSc1ccccc1)Nc1ccc(-c2nc3ccccc3[nH]2)cc1	u	11.8	6.2	-5.7%	-28.7%
CCOc1ccc(S(=O)(=O)N=C(c2ccccc2)N2CCOCC2)cc1	1.7%[46.1 µM]	x	x	22.5%	0.1%[46.1 µM]
Cc1cccc(NC(=O)CN(C)C(=O)/C=C/c2ccccc2)c1C	-4.0%	x	x	-13.9%	-27.0%
CCc1nn(CC(=O)NCCC(C)C)c(=O)c2cc3occc3n12	u	x	x	x	3.8%[46.1 µM]
Cc1ccc(C(=O)C(C)Sc2nnc(N)s2)cc1 (stereo not given)	29.0%	15.3*	25.3	-0.7%	10.5%
Cc1nc(-c2ccc(C(=O)Nc3cccc(Br)c3)cc2)cs1	x	33.3*	56.1*	13.1%	x
CCOC(=O)c1[nH]c(C)c(C)c1C	-4.6%	-2.9	20.2	10.0%	-8.2%
Cc1cccc(N(C)C(=O)C2CCN(S(=O)(=O)c3cccc4nonc34)CC2)c1	x	x	x	x	-25.8%[46.1 µM]
O=C(CSc1nc2c([nH]c3ccccc32)c(=O)n1-c1cccc(C(F)(F)F)c1)N1CCCC1	x	x	x	x	13.9%[46.1 µM]
CC(C)(C)C(=O)Nc1ccccc1C(=O)OCC(=O)c1ccc2c(c1)OCCO2	u	69.0*	77.6*	-4.8%	u
CCCc1cc(=O)oc2c3c(ccc12)OCN(Cc1ccc(OC)cc1)C3	x	-1.9	-3.7	x	5.4%[46.1 µM]
O=[N+]([O-])c1cccc(C2=N[C@@H](Cc3ccccc3)CO2)c1	x	52.7*	+	x	x
COc1ccc2c(c1)Cc1sc(NC(=O)c3ccccc3)nc1-2	-12.5%[46.1 µM]	48.3*	145.5*	25.8%	-22.8%
Cc1occc1-c1nnc(SCC(=O)Nc2nc(C(C)(C)C)cs2)o1	u	27.4*	49.6*	20.0%	-22.1%
CCCCCC(=O)N/N=C/c1ccc([N+](=O)[O-])o1	u	8.5	27.5	20.5%	u
O=C(NNC(=O)c1ccc(NC(=O)c2ccccc2)cc1)c1ccc(F)cc1	x	-0.8	9.5	-13.4%	x
Cn1c(=N)n(CC(=O)c2ccc(F)cc2)c2ccccc21	u	36.8*	67.6*	6.5%	u
O=C1CCC(/C=C/c2ccccc2)=NN1Cc1ccccc1	-6.6%[46.1 µM]	12.4	17.4	-17.7%	-12.5%
CCOC(=O)c1c(C)nc2ccccn12	9.8%	1.0	19.3	3.6%	9.7%
O=C(NCCc1csc(-c2cccnc2)n1)c1ccc(F)c(F)c1	x	x	x	x	-3.5%[46.1 µM]
CCCCNc1ncnc2c1cnn2-c1ccc(C)cc1C	x	15.0*	14.1	0.0%	x
CCOC(=O)c1cc(NC(=O)c2ccc(C)cc2)c(=O)oc1C(F)(F)F	30.1%	17.8	25.6	13.7%	2.7%
SMILES	MARV entry inh	CHX counter	Shiga inhibitor	AMA1-RON2 inh	LASV entry inh
NC(=S)NC(=O)/C=C/c1ccccc1	u	30.3*	65.8*	-3.2%	-35.5%
COC(=O)c1ccc(OC(=O)N2CCOCC2)cc1	x	-1.7	x	4.3%	x
COc1ccc(OC)c(C(c2nnnn2CCc2ccccc2)N2CCN(c3ccccc3)CC2)c1 (stereo not given)	u	-2.3	1.3	u	10µM*
COCCCN1C(=O)c2ccc(C(=O)NCc3ccco3)cc2C1=O	11.4%	29.2*	45.3	0.8%	4.3%
O=C1C2=C(C(=O)c3ccccc31)C1O[C@](c3ccsc3)(Cc3c1ccc1ccccc31)O2	x	32.5*	+	x	x
CNC(=O)Oc1ccc2c(c1)[C@]1(C)CCN(C)[C@@H]1N2C	0.282µM*!	-2.4	-14.4	-0.3%	-7.4%
O=C(NCCc1ccc(C(F)(F)F)cc1)C1CCC(=O)N(CCCN2CCCC2=O)C1 (stereo not given)	x	11.8*	17.6	4.2%	x
Cn1c(SCC(=O)Nc2ccccc2F)nnc1-c1cccs1	-1.9%[46.1 µM]	26.0	43.4*	-9.7%	x
Cc1ccc(/C(N)=N/OC(=O)Cc2ccccc2)cc1	22.2%	52.5*	54.4*	89.2%	u
COc1ccc(/C=C/C(=O)Nc2cc(C)on2)cc1	20.8%	42.2*	107.4*	-5.3%	u
Cc1ccc(S(=O)(=O)N2CCN(C(=O)c3ccnn3C)CC2)cc1C	x	-2.9	-32.1	-2.9%	x
Oc1ccc(N=Nc2ccc3c(c2)OCCO3)c(O)c1	x	22.3*	25.4	-24.3%	x
COc1cc(Cl)c(NC(=O)CN2C(=O)c3cccnc3Sc3ccccc32)c(OC)c1	-2.9%[46.1 µM]	x	x	x	-0.1%[46.1 µM]
CCOC(=O)c1c(C)[nH]c(C(=O)OCC(=O)NC(C)(C)C)c1C	-5.7%[46.1 µM]	23.1*	10.4	-6.8%	u
COc1cc(C)ccc1S(=O)(=O)NC(=O)C1(C)CCN1C(=O)Cc1ccc(C(C)(C)C)cc1 (stereo not given)	x	x	x	-4.4%	x
COC(=O)c1ccc2nc(NC(=O)CN3C(=O)CCC3=O)sc2c1	1.2%	19.0	16.0	-6.9%	15.5%
Cc1ccc(C2CC(c3ccco3)n3ncnc3N2)cc1 (stereo not given)	x	-2.0	-18.6	-9.9%	x
COC(=O)CSc1nc2ccccn2c(=O)c1C=O	12.5%[46.1 µM]	17.5*	45.9*	3.9%	7.7%[46.1 µM]
CN=C(C)/C(C(=O)OC)=C(/O)c1ccc(Cl)cc1Cl	-11.2%[46.1 µM]	1.4	-7.3	-20.5%	-5.5%
CCc1nc2ccc(C(=O)NC3CCN(C)CC3)cn2c1N(C)CCC(C)C	x	x	x	0.3%	x
Cc1ccc(C(=O)NC(=S)Nc2ccc(N3CCOCC3)cc2)c(C)c1	u	8.3	7.4	11.3%	u
Cn1cc(/C=N/Nc2ccccc2)c2ccccc21	x	3.6	29.3	-19.9%	x
Fc1ccc(COc2ccc(C(=S)N3CCCC3)cc2)cc1	u	53.1*	58.9*	-20.3%	u
Cc1nc(CC(=O)Nc2nc(C(C)(C)C)cs2)cs1	u	17.3	88.1*	-12.7%	u
Cn1ccnc1SCC(=O)c1c[nH]c2ccccc12	u	43.7*	78.0*	-9.6%	-20.8%[46.1 µM]
SMILES	MARV entry inh	CHX counter	Shiga inhibitor	AMA1-RON2 inh	LASV entry inh
Cc1ccc(OCCn2cnc3ccccc3c2=O)c([N+](=O)[O-])c1	1.8%	49.6*	51.9*	3.6%	u
CC(=O)n1c2ccccc2c2nc(NC(C)C)sc21	-0.3%[46.1 µM]	15.9*	21.8	-11.9%	13.6%
CCOC(=O)c1c(NC(=O)CN2CCCc3ccccc32)sc(C)c1C	u	34.0*	37.8	0.7%	-19.1%
Cc1cc(NC(=O)/C=C/c2ccccc2Cl)n(-c2nc3ccccc3[nH]2)n1	u	14.2*	0.7	61.9%	u
CCCCc1nn2c(=O)cc(COC(=O)CNC(=O)c3ccccc3C)nc2s1	x	x	x	x	21.4%[46.1 µM]
COc1ccc2nc(NNC(=O)COc3ccccc3)sc2c1	1.2%[14.2 µM]	0.9	-3.3	45.8%	12.3%
CC(=O)c1cccc(NC(=O)CSc2nc3ccccc3nc2Cc2ccc(F)cc2)c1	x	x	x	x	-1.4%[46.1 µM]
CC(=O)OC[C@H]1O[C@H](C/C=N/OC[C@@H](C)[C@H](OCc2ccccc2)C(C)C)C=C[C@@H]1OC(C)=O	-9.9%[14.2 µM]	x	x	x	x

Source: PubChem
